Pf growth 96h – Primary qHTS for delayed death inhibitors of the malarial parasite plastid, 96 hour incubation. P. falciparum luciferase reporter growth, 96 h. Potency, µM (series often up to 28.7 µM), inactives show at the top dose activity change, negative = inhibition, usual class: inhibitors. actives 6.9% (n = 320,000); further: potency means the concentration at half of the fitted maximal effect; on the % scale 0 is the no-effect control and ±100 the full control effect
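Delayed-death screen, second-generation endpoint: infected erythrocytes, 2% hematocrit, 0.05% parasitemia final; 96 hours at 37 C, 5% CO2; luciferase detection reagent; luminescence decrease equals reduced growth.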
LmPK inh – qHTS Assay for Inhibitors of Leishmania Mexicana Pyruvate Kinase (LmPK). actives 0.37% (n = 290,000). Q27686. Potency, µM (doses to about 57.5 µM), inactives show at the highest dose activity change, negative = inhibition, hits mostly inhibitors. purified LmPK, Kinase-Glo ATP luminescence, 1 h; further: potency means the concentration at half of the fitted maximal effect; on the % scale 0 is the no-effect control and ±100 the full control effect
Target sequence (Q27686 whole entry, looked up): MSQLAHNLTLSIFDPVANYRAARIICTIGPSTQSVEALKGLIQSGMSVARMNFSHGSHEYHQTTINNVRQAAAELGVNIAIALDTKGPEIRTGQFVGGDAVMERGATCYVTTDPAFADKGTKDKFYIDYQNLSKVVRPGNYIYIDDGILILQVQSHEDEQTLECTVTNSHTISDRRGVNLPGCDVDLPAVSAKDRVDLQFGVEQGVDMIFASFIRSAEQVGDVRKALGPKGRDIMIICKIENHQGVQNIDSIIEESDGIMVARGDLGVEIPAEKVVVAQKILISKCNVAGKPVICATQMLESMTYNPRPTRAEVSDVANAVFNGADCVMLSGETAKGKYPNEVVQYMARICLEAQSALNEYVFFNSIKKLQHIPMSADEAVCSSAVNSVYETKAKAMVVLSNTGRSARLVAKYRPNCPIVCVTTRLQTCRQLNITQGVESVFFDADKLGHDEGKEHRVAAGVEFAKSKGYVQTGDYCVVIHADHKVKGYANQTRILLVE
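Purified LmPK (0.1 nM) converted ADP (0.1 mM) to ATP with PEP (0.5 mM) in imidazole buffer pH 7.2 with KCl and MgCl2, 1 h at room temperature. ATP was read by Kinase-Glo luminescence; data normalized to uninhibited and no-enzyme controls.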
Shiga inhibitor – A qHTS for Small Molecule Inhibitors of Shiga Toxin. Vero cells, Shiga toxin protein synthesis inhibition reporter. inhibition, % at 38.7 µM. actives 9.2% (n = 290,000). AID 2315, 2010; in the data active means inhibition mostly above about 28%, no sharp cut-off; inactive means mostly below about 43%; further: 0% is about no effect
Cycloheximide cs – Cycloheximide Counterscreen for Small Molecule Inhibitors of Shiga Toxin. cell reporter, cycloheximide protein synthesis inhibition counterscreen. max response, %. actives 12% (n = 300,000); in the data active means max response mostly above about 13%, no sharp cut-off; inactive means mostly below about 14%; further: read at 38.3 µM for the half of the compounds with a filed dose; 0% is about no effect
Pf growth 48h – Primary qHTS for delayed death inhibitors of the malarial parasite plastid, 48 hour incubation | Potency, µM (doses to about 28.7 µM), for inactives: top-dose activity change, negative = inhibition, usual class: inhibitors | P. falciparum luciferase growth in erythrocytes, 48 h | AID 504832, 2011 | actives 5.9% (n = 310,000); further: potency means the concentration at half of the fitted maximal effect; on the % scale 0 is the no-effect control and ±100 the full control effect
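A one-generation exposure of luciferase-tagged malaria parasites in RPMI 1640/Albumax erythrocyte culture, 37 C and 5% CO2. Inhibition is inferred from decreased luminescence after adding detection reagent.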
Starred values were filed as active, the others as inactive; i = inactive; ? = inconclusive; · = not tested or not shown. This is a sample that favours compounds with a hit; in the whole collection about 22% have one here. Unless noted, the call rests on the fitted dose curve; in most records, active means well fitted inhibition curve with a large enough effect; inconclusive means small, poorly fitted or top-dose-only effect, or another doubt; inactive means no such curve, though single readings can be large or run the other way.

SMILES	Pf growth 96h	LmPK inh	Shiga inhibitor	Cycloheximide cs	Pf growth 48h
CN(C)C(=O)C12CCC(C)(c3nc4ccccc4nc31)C2(C)C (configuration not stated)	2.6µM*	4%	-7	4	-26%
CCn1cc(C(=O)NCCN(CC(C)C)CC(C)C)c(=O)c2cc(S(=O)(=O)N3CCOCC3)ccc21	0%	4%	-8	-7	?
Cn1nnnc1SCC(=O)Nc1ccc(Oc2ccccc2)cc1	0%	-3%	22	8.9*	?
COc1ccc(O[C@H]2C=C[C@@H](c3ccccc3)O[C@@H]2COC(=O)CC/C(C)=N/O[C@@H](C)c2cn([C@H](CO)Cc3ccccc3)nn2)cc1	?	1%	-3	-1	?
CSc1ccc(CC(=O)N2CCC(n3nccc3NC(=O)C3CC3)CC2)cc1	?	1%	75*	45*	66%
COc1cccc(Cn2cnc3c(NS(=O)(=O)c4ccc(Cl)cc4Cl)c(C)c(C)cc32)c1	0%	2%	-4	-2	25%
CC1=C[C@H](C)[C@H](c2c(F)cccc2Cl)CC1=O	-26%	-1%	-13	1	15%
O=C(NC(=S)Nc1ccc(N2CCOCC2)c(Cl)c1)C(c1ccccc1)c1ccccc1	?	3%	-1	2	16%
Cc1cccc(C)c1OCC(=O)Nc1ccc(N2CCOCC2)cc1	1.5µM*	9%	24	1	?
Cc1nc(NC(=O)CSc2nnnn2Cc2ccccc2)sc1C	28%	1%	75*	28*	10%
Cc1cc(C)n(-c2cc(N3CCN(C(=O)c4cccc(Br)c4)CC3)ccc2[N+](=O)[O-])n1	9.3µM*	0%	-8	17	?
O=C(Nc1cccc(C(F)(F)F)c1)N1CCC(c2nc(-c3ccc(F)cc3)no2)CC1	291%	0%	0	-3	?
Cc1cc(OC(C)C(=O)NCCc2c[nH]c3ccccc23)c2c(C)cc(=O)oc2c1 (configuration not stated)	1.7µM*	-10%	-2	-2	1.5µM*
CCOc1ccc(N2C(=O)CC(N(Cc3ccco3)C(=O)CCC(=O)O)C2=O)cc1 (configuration not stated)	?	-8%	14	-1	-18%
COc1ccc(NC(=O)NC23CC4(C)CC(C)(CC(C)(C4)C2)C3)cc1OC	?	6%	-16	-3	2.6µM*
C/C(=N\Nc1nc2ccccc2[nH]1)c1ccc2c(c1)OCO2	?	7%	65*	35*	?
Cc1ccc(C)c(NC(=O)Cc2nc(CCl)cs2)c1	?	-1%	4	-2	15µM*
O=C1NCCNC1(c1c[nH]c2ccccc12)C(F)(F)F (configuration not stated)	1µM*	8%	-20	-7	·
COc1ccccc1NC(=O)C1CCN(C(=O)c2ccco2)CC1	25%	-3%	3	-6	6%
O=C(NCc1ccccn1)c1ccc(N2CCCC2)c([N+](=O)[O-])c1	15%	2%	-9	15	3%
CNC(=O)c1ccsc1NC(=O)c1coc2ccccc2c1=O	-12%	-5%	-5	2	18%
Cc1ccc(N/C(=C\C(=O)c2ccccc2)C(=O)O)cc1	20%	0%	100*	47*	80%
C=CCN(c1ccc(C(=O)Nc2ccc3c(c2)n(C)c(=O)n3C)cc1)S(C)(=O)=O	?	2%	·	1	?
C(=N\n1cnnc1)/c1ccc(OCc2cccc3ccccc23)cc1	31%	9%	33	20*	·
Cc1[nH]c2ccccc2c1C(=O)C(C)OC(=O)c1ccc([N+](=O)[O-])o1 (configuration not stated)	?	-1%	16	3	3.3µM*
SMILES	Pf growth 96h	LmPK inh	Shiga inhibitor	Cycloheximide cs	Pf growth 48h
O=C(CSc1ncnc2c1cnn2-c1ccccc1)NC1CCS(=O)(=O)C1 (configuration not stated)	-14%	·	·	·	2%
O=C(c1ccc2c(c1)OCO2)C1CCCN(Cc2c(F)ccc(F)c2F)C1 (configuration not stated)	?	-1%	33	-1	-9%
Cc1ccc(C)c2sc(NC(=O)c3ccc(N4C(=O)CCC4=O)cc3)nc12	43%	1%	-11	-2	49%
Cc1occc1C(=O)NC1CCCN(Cc2ccc(Cl)cc2)C1 (configuration not stated)	29%	2%	-3	-3	-7%
COc1ccc(C(=O)NC(=S)N2CCOCC2)cc1Br	?	1%	-6	-3	?
c1ccc(Cn2cc(-c3ccccc3)cn2)cc1	?	·	·	·	-79%
C[C@]12C=CC(=O)C=C1CC[C@@H]1[C@@H]2[C@@H](O)C[C@@]2(C)[C@H]1CC[C@]2(O)C(=O)COC(=O)CCC(=O)NCCc1ccc(O)cc1	-26%	-3%	13	6	?
NC(=O)c1ccsc1NC(=O)c1ccc(N2CCCC2=O)cc1	i	-19%	22	22	199%
COc1ccc(C(=O)NCCc2c[nH]c3ccccc23)cc1OC	?	0%	2	-3	-15%
Cn1c(CN2CCN(c3ccc(Cl)cc3)CC2)nc2ccccc21	?	2%	-21	5	-12%
CCN1/C(=C/c2ccc3cc(C)ccc3[n+]2CC)Sc2cc(C)c(C)cc21	2%	-4%	-4	-1	2.1µM*
Cc1ccc(S(=O)(=O)N2CCN(C)CC2)c(C)c1	2.6µM*	-2%	-12	-4	-1%
CCc1[nH]nc2c1C(c1ccsc1)C(C#N)=C(N)O2 (configuration not stated)	10µM*	0%	1	-3	4%
CC(C(=O)N1c2ccccc2Sc2ccccc21)n1nnc(-c2cccs2)n1 (configuration not stated)	·	-1%	7	29	?
CCOC(=O)c1csc(NC(=O)c2ccc(OC)c(OC)c2)n1	·	4%	-4	-3	67%
Cc1cc(C)c(S(=O)(=O)N(C2=NCCS2)S(=O)(=O)c2c(C)cc(C)cc2C)c(C)c1	?	7%	3	-2	15µM*
COC(=O)Cc1nnc(SCC(=O)Nc2ccccc2)c2ccccc12	-26%	9%	-7	-1	?
Cc1ccc(O)c(C2=Nc3ccccc3N=C(c3ccco3)C2)c1	?	-2%	23	24*	?
Cc1c(/C=N\NC(=O)c2csc3ccccc23)cnn1C	60%	-5%	27*	11	17%
O=C(NC1=NCCS1)c1ccc(Cl)cc1	?	1%	93*	58*	208%
CN(c1ccccc1)S(=O)(=O)c1cccc(NC(=O)c2cc(=O)c3ccccc3o2)c1	10µM*	4%	15	1	?
CC(=O)Nc1cccc(-c2nc3ccccc3[nH]2)c1	?	-9%	36	15	75%
COc1ccc2nc3oc(C(=O)NC4CCN(Cc5ccccc5)CC4)cc3cc2c1	46%	-8%	31*	17	?
O=C(Nc1ccc2ccccc2c1)c1ccc(Br)o1	-29%	-2%	86*	43*	111%
CC(=O)C1=C(O)C(=O)N(c2ccc(C)cc2)C1c1ccccn1 (configuration not stated)	8%	3%	37*	22*	14%
C#CCOCCOCCOCCNc1nc(N2CCN(C(=O)[C@H]([C@@H](C)CC)n3cc(CCCCN)nn3)CC2)nc(N2CCN(C(=O)[C@H]([C@@H](C)CC)n3cc(CCCN=C(N)N)nn3)CC2)n1	7.4µM*	·	·	·	?

Screening results deposited in PubChem by National Center for Advancing Translational Sciences (NCATS).
